In assay [1] the test system is Staphylococcus aureus MW2 delta-mecA (mecA-). Description: normalized GFP fluorescence (growth of mecA- strain) (fraction of control range); higher = more growth of mecA- strain. To be noted: compound concentration: 150 uM; cefoxitin: subinhibitory; fluorescent label: GFP. Put shortly:
(§1)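 In 1536-well plates holding 150 μM compound (1.5% DMSO), a 1:1 mix of pre-induced S. aureus MW2 cells was added at 5 µL/well, in one replicate. One strain carried the gene and DsRed, the other lacked the gene and carried GFP, and the LB held a subinhibitory antibiotic dose chosen daily. Plates stood unshaken for 20 h at 37 °C, 90% humidity, before DsRed (540/590) and GFP (485/520) readings, which were scaled per plate to single-strain control medians, with plates high in untreated ratio and rows above DsRed/GFP 10 dropped.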

The test system of assay [2] is Staphylococcus aureus MW2 (mecA+). The assay can be described thus: normalized DsRed fluorescence (growth of mecA+ strain) (fraction of control range); higher = more growth of mecA+ strain. Conditions: compound concentration: 150 uM; cefoxitin: subinhibitory; fluorescent label: DsRed. The gist of the method:
as §1

The results in this text go back to the supplement of paper PMC7695840.

Turning to `c1ccc(CC2=NCCN2)cc1`, the “normalized GFP fluorescence” value in assay [1] was 0.234. In addition, in assay [2], the “normalized DsRed fluorescence” value amounted to 0.835.

Consider `C1CNCCN1`, for which the “normalized GFP fluorescence” value in assay [1] worked out at 0.806. Moreover, the “normalized DsRed fluorescence” value in assay [2] was determined as 0.885.

Take `NCCNCCNCCN`: the “normalized GFP fluorescence” value in assay [1] came to 0.763. Moreover, in assay [2], the “normalized DsRed fluorescence” value came out at 0.66.

Regarding `C[C@]12CCC(=O)C=C1[C@@H]1C[C@@H]1[C@H]1[C@@H]3[C@@H]4C[C@@H]4[C@@]4(CCC(=O)O4)[C@@]3(C)CC[C@@H]12`, the “normalized GFP fluorescence” value in assay [1] was found to be 0.162. In addition, the “normalized DsRed fluorescence” value in assay [2] was 0.65.

With `COc1cc2c3cc1Oc1cc(ccc1O)C[C@@H]1c4c(cc(OC)c(O)c4Oc4ccc(cc4)C[C@@H]3N(C)CC2)CC[N+]1(C)C`, the “normalized GFP fluorescence” value in assay [1] turned out to be 0.357. In addition, the “normalized DsRed fluorescence” value in assay [2] was determined as 0.607.

In the case of `CC(=O)Oc1cc2c(s1)CCN(C(C(=O)C1CC1)c1ccccc1F)C2` (stereo unspecified) [Prasugrel (Effient)], in assay [1], the “normalized GFP fluorescence” value came out at 0.226. In addition, the “normalized DsRed fluorescence” value in assay [2] came to 0.841.

In the case of `NCc1ccc(S(N)(=O)=O)cc1`, the “normalized GFP fluorescence” value in assay [1] was 0.22. Besides, the “normalized DsRed fluorescence” value in assay [2] worked out at 0.71.

On to `Cc1nnc(C(=O)NC(C)(C)c2nc(C(=O)NCc3ccc(F)cc3)c(O)c(=O)n2C)o1` [Raltegravir (MK-0518)], for which the “normalized GFP fluorescence” value in assay [1] was 0.051. The “normalized DsRed fluorescence” value in assay [2] turned out to be 0.507.

On to `CCOC(=O)O[C@]1(C(=O)COC(=O)CC)CC[C@H]2[C@@H]3CCC4=CC(=O)C=C[C@]4(C)[C@H]3[C@@H](O)C[C@@]21C`, for which the “normalized GFP fluorescence” value in assay [1] was 0.129. Besides, the “normalized DsRed fluorescence” value in assay [2] was determined as 1.07.

With `CCCCCC(=O)O[C@]1(C(C)=O)CC[C@H]2[C@@H]3CCC4=CC(=O)CC[C@]4(C)[C@H]3CC[C@@]21C`, in assay [1], the “normalized GFP fluorescence” value worked out at 0.34. Besides, the “normalized DsRed fluorescence” value in assay [2] was determined as 0.39.

Regarding `O=C(O)C[C@H](O)C[C@H](O)/C=C/c1c(C2CC2)nc2ccccc2c1-c1ccc(F)cc1` [Pitavastatin calcium (Livalo)], in assay [1], the “normalized GFP fluorescence” value is -0.0148. In assay [2], the “normalized DsRed fluorescence” value worked out at 0.559.

On to `O=C(c1ccccc1)c1ccc2n1CCC2C(=O)O` (stereo unspecified), for which the “normalized GFP fluorescence” value in assay [1] was 0.247. In addition, in assay [2], the “normalized DsRed fluorescence” value came to 0.711.

For the compound `COC(c1ccccc1)(c1ccccc1)[C@H](Oc1nc(C)cc(C)n1)C(=O)O` [Ambrisentan], the “normalized GFP fluorescence” value in assay [1] was determined as 0.466. In assay [2], the “normalized DsRed fluorescence” value was 0.281.
